Reference: PubChem BioAssay (NCATS)
Unmarked numbers belong to inactive results. Calls of active or inactive are those of the source. How the calls were made is not given here.

System: HIV-1 nucleocapsid protein NCp7 (binding to TG oligonucleotide)
Assay: HIV Nucleocapsid (AID 346);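 further: potency is for inhibitors that block NC binding and lower polarization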
Settings: HIV-1 NC / fluorescein-TGTGTGTG probe, fluorescence polarization
Method in brief: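 HIV-1 NC (100 nM) binding to fluorescein-labelled ssDNA TG4xF (10 nM) in Hepes pH 7.5, 250mM NaCl, 1uM ZnCl2, TCEP and 2-mercaptoethanol; compounds pin-transferred, 1 hr room temperature, fluorescence polarization read on CCD imager.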
Potency means the concentration at half of the fitted maximal effect.

Row | SMILES | Potency
1 | CN(Cc1ccco1)c1cc(-c2ccoc2)ncn1 | > 20 µM
2 | CS(=O)(=O)N1CCC2(CC1)CN(c1ccccc1)C2 | > 20 µM
3 | CCNc1ncc2nc(-c3cc(F)cc(F)c3)c(=O)n(CCC#N)c2n1 | 19.8 µM
4 | COc1ccc(-c2nc3cnc(N4CCN(C)CC4)nc3n(-c3ccc(OC)cc3)c2=O)cc1 | > 20 µM
5 | CC(=O)N1CCC2(CCCN(Cc3ccc(C#N)cc3)C2)CC1 | > 20 µM
6 | COCCn1c(=O)c(-c2cccc(C#N)c2)nc2cnc(N(C)C)nc21 | > 4 µM
7 | CCNc1ncc2nc(-c3cn(C)c4ccccc34)c(=O)n(CCC#N)c2n1 | > 20 µM
8 | c1csc(CNc2ncncc2-c2ccoc2)c1 | > 20 µM
9 | CN(C)Cc1ccccc1-c1cc(NC2CC2)ncn1 | > 20 µM
10 | COc1ccc(CNc2nc(-c3ccc4c(c3)OCO4)nc3ccccc23)c(OC)c1 | > 20 µM
11 | COC(=O)N1CCC2(CCN(C(=O)Nc3cccc(C#N)c3)CC2)CC1 | > 20 µM
12 | Cc1nc2cnc(N3CCOCC3)nc2n(CCc2ccccc2)c1=O | > 20 µM
13 | CS(=O)(=O)Nc1cccc(-c2nccc(Nc3ccc(F)cc3)n2)c1 | > 20 µM
14 | COc1ccc(CNc2nc(-c3cccnc3)nc3ccccc23)c(OC)c1 | > 20 µM
15 | N#Cc1cccc(NC(=O)N2CCCC3(CCN(C(=O)c4cnccn4)CC3)C2)c1 | > 20 µM
16 | COc1cccc(-c2nccc(NCc3ccccc3OC)n2)c1 | > 20 µM
17 | c1cncc(CNc2ncnc3ccc(-c4ccoc4)cc23)c1 | > 20 µM
18 | Cc1cccc(CNc2ncncc2-c2ccccc2C(F)(F)F)c1 | > 20 µM
19 | COc1ncc2nc(CCc3ccccc3)c(=O)n(C)c2n1 | > 20 µM
20 | COc1ccc(-n2c(=O)c(-c3ccccc3)nc3cnc(N4CCNCC4)nc32)cc1 | > 20 µM

Row | SMILES | Potency
21 | CN(C)C(=O)c1ccc(-c2nc(N(C)Cc3ccco3)c3ccccc3n2)cc1 | > 20 µM
22 | COCCNc1ncncc1-c1ccccc1OC | > 20 µM
23 | O=C(Nc1ccccc1)N1CC2(CCN(C(=O)c3cnccn3)CC2)C1 | > 20 µM
24 | COCCn1c(=O)c(C)nc2cnc(Oc3cccc(Cl)c3)nc21 | > 4 µM
25 | COc1cccc(-c2cc(NCc3ccccc3)ncn2)c1 | > 20 µM
26 | COc1ccccc1CNc1ncncc1-c1cccc(C#N)c1 | > 20 µM
27 | CCNc1ncc2nc(-c3cccs3)c(=O)n(CCC#N)c2n1 | 6.37 µM (active)
28 | Cc1cnc(CNc2ncncc2-c2ccc3c(c2)OCO3)cn1 | > 20 µM
29 | O=C(Nc1ccccc1)N1CCCC2(CCN(C(=O)c3cnccn3)CC2)C1 | > 20 µM
30 | Cc1noc(C)c1-c1nc(Nc2ccc(F)cc2)c2ccccc2n1 | > 20 µM
31 | COCCn1c(=O)c(CCc2ccccc2)nc2cnc(N(C)C)nc21 | > 20 µM
32 | COCCn1c(=O)c(-c2ccc(Cl)cc2)nc2cnc(OCc3ccccc3)nc21 | > 20 µM
33 | O=C(c1cnccn1)N1CCC2(CC1)CCN(c1ncccn1)CC2 | > 20 µM
34 | O=C(c1cc(C(F)(F)F)cc(C(F)(F)F)c1)N1CCC2(CCCN(Cc3ccncc3)C2)CC1 | > 20 µM
35 | CC(C)NC(=O)N1CCCC2(CCN(C(=O)c3cccc(F)c3)CC2)C1 | > 20 µM
36 | O=C(c1ccco1)N1CCC2(CC1)CCN(C(c1ccccc1)c1ccccc1)CC2 | > 20 µM
37 | O=c1c(CCc2ccccc2)nc2cncnc2n1Cc1ccccc1 | > 20 µM
38 | CN(C)c1nc(-c2cccnc2)nc2ccccc12 | > 20 µM
39 | Cc1noc(C)c1C(=O)N1CCC2(CC1)CN(c1cccc(-c3ccccc3)c1)C2 | > 20 µM
40 | CN1CCN(c2ncncc2-c2cccnc2)CC1 | > 20 µM
